Columns and labels:
Details in all cases: concentration: 1 μM, replicates: in singlicate; n = 1
NIM1 = test system: T1, NIM1
T1 construct: gene MGC42105

NLK = test system: NLK
OSR1 = test system: T2, OSR1
T2 construct: gene OXSR1

PAK1 = test system: PAK1
PAK2 = test system: PAK2
PAK3 = test system: PAK3
PAK4 = test system: PAK4
PAK6 = test system: PAK6
PAK7 = test system: PAK7
PCTK1 = test system: T3, PCTK1
T3 construct: gene CDK16
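Further: KINOMEscan kinase panel screen.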

SMILES | %Inh (NIM1) [%] | %Inh (NLK) [%] | %Inh (OSR1) [%] | %Inh (PAK1) [%] | %Inh (PAK2) [%] | %Inh (PAK3) [%] | %Inh (PAK4) [%] | %Inh (PAK6) [%] | %Inh (PAK7) [%] | %Inh (PCTK1) [%]
COc1cccc(C(=O)Nc2cccc(Oc3ccc4nc(NC(=O)C5CC5)cn4n3)c2)c1 | 0 | 0 | 0 | 17 | 26 | 23 | 18 | 15 | 0 | 0
COc1cc(Nc2nccc(N3CCC(NC(=O)c4cc5ccccc5s4)C3)n2)cc(OC)c1OC (stereo not shown) [GSK1379760] | 6 | 0 | 2 | 4 | 2 | 9 | 0 | 0 | 0 | 0
CN1CCN(CCCNc2nccc(-c3c(-c4ccc(F)cc4)nn4cc(C(F)(F)F)ccc34)n2)CC1 [GW621581] | 0 | 55 | 6 | 8 | 7 | 30 | 0 | 0 | 0 | 0
C[C@@H](Oc1cc(-n2cnc3cc(-c4ccnc(NCCS(C)(=O)=O)c4)ccc32)sc1C(N)=O)c1ccccc1Cl [GSK907232] | 69 | 14 | 20 | 6 | 32 | 26 | 0 | 0 | 0 | 7
Cl.Cl.NCC(NC(=O)c1cc(-c2ccccc2)c(-c2ccnc3[nH]ccc23)s1)c1ccccc1 (stereo not shown) [GSK1321561] | 50 | 55 | 15 | 4 | 0 | 30 | 0 | 12 | 44 | 7
CCS(=O)(=O)c1ccc(OC)c(Nc2nccc(-c3c(-c4cccc(NC(=O)c5c(F)cccc5F)c4)nn4ncccc34)n2)c1 [GSK326180] | 7 | 48 | 9 | 0 | 0 | 14 | 0 | 11 | 3 | 2
Cc1cccc(NC(=O)Nc2ccc(Oc3ncnc4ccn(C)c34)cc2)c1 | 0 | 0 | 0 | 0 | 0 | 0 | 0 | 0 | 0 | 0
COC(=O)Nc1nc2cc(Oc3ccc(NC(=O)Nc4cc(C(F)(F)F)ccc4F)cn3)ccc2[nH]1.Cl.Cl [GW681170] | 27 | 30 | 0 | 0 | 0 | 9 | 0 | 0 | 0 | 0
CC(=O)N1CCN(c2ccc(Nc3nccc(-c4sc(C(C)C)nc4-c4cccc(NS(=O)(=O)c5cccc(Cl)c5)c4)n3)cn2)CC1 [GSK1660437] | 0 | 91.8 | 5 | 72 | 90.1 | 57 | 0 | 0 | 0 | 98.6
Cc1ccc(S(=O)(=O)Nc2ccc(Nc3nccc(Nc4cccc5[nH]ncc45)n3)cc2)cc1 [GSK581271] | 26 | 56 | 13 | 14 | 12 | 35 | 0 | 18 | 0 | 2

From paper PMC5540273 (PLoS ONE, 2017)
